These results are taken from ChEMBL document CHEMBL1857833, “Screening and optimization of specific chemical series against human African Trypanosomiasis (HAT)”.

Out of some 4,400 compounds screened, about 390 (8.9%) showed an effect of 50% or more. Only a selection was taken, and strong results are over-represented in it overall.

The experiment has as its system Trypanosoma brucei. Description: DNDI: Inhibition of Human African Trypanosomiasis, SBRI 427, in vitro at 2 ug.mL-1. In kind it is functional.
For the compound `COc1ccc(-c2nc(CNCCc3cc(OC)ccc3OC)co2)cc1`, the “% inhibition” value amounted to 7%. The figure for `CC1CN1/C(=N\O)c1ccc(Oc2ccc3ccccc3c2)nc1` (stereo not given) is 8%; for `COc1ccc(OC)c(CCNCc2coc(-c3ccc(C(C)(C)C)cc3)n2)c1` it is 74%; for `COc1ccc(Oc2nc(C)ccc2/C(=N/O)N2CC2C)cc1` (stereo not given) it is 14%. On to `CC1CN1/C(=N\O)c1ccc(Oc2ccc3oc4ccccc4c3c2)nc1` (stereo not given), for which the “% inhibition” value came out at 68%. Under `Cc1ccc(/C(=N/O)N2CC2C)c(Oc2cccc3ccccc23)n1` (stereo not given) stands 12%; under `COc1ccc(OC)c(CCNCc2coc(-c3ccc(C)cc3)n2)c1`, 7%; under `Cc1ccc(/C(=N/O)N2CC2C)c(Oc2cccc(C(C)C)c2)n1` (stereo not given), -6%.

As for `COc1ccc(OC)c(CCNCc2coc(-c3ccccc3C)n2)c1`, the “% inhibition” value was 11%. Under `Cc1cc(C)cc(Oc2ccc(/C(=N/O)N3CC3C)cn2)c1` (stereo not given) stands 3%.
